{"source": "PubChem BioAssay AID1345085", "about": "(National Center for Advancing Translational Sciences (NCATS), 2018)", "note": "Results filed as inconclusive are left out. Activity calls are given as the source filed them. The call rests on the fitted dose curve; in most records, active means well fitted cell-killing curve with a large enough effect; inconclusive means small, poorly fitted or top-dose-only effect, or effect the other way; inactive means no such curve, though single readings can be large or run the other way."}
{"tested_on": "JEG-3", "assay": "Confirmatory qHTS for gynecologic anti-cancer compounds from libraries of approved drugs and bioactive compounds; further: nearly all actives have a fitted effect of over 55% in size; further: potency means the concentration at half of the fitted maximal effect", "details": "gynecologic cancer cell panel viability, ATPlite luminescence, 48 h; series mostly up to 57.6 µM", "how_it_was_run": "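Cells (1,000/well) plated 16 h, then exposed 48 h at 37 °C to 11 concentrations (1:3) from 57.5 uM to 0.977 nM. Viability by ATPlite luminescence after 15 min; IC50 derived, with HEK 293T used for selectivity index.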"}
{"compound": "COc1cccc2cc(-c3nc(C4CCC(C(=O)O)CC4)n4ncnc(N)c34)[nH]c12", "note": "(configuration not stated)", "Potency": "inactive"}
{"compound": "COc1ccc(OC)c(-c2nnc3ccc(-c4ccc(OC)c(O[C@@H]5CCOC5)c4)nn23)c1", "Potency": "4.85 µM (active)"}
{"compound": "CC(C)n1nc(-c2cc3cc(O)ccc3[nH]2)c2c(N)ncnc21", "Potency": "17.2 µM (active)"}
{"compound": "CC[C@H](CC#N)OC(=O)N[C@@H](C)c1cccc(NC(=O)Nc2ccc(-c3cnco3)c(OC)c2)c1", "Potency": "15.3 µM (active)"}
{"compound": "Nc1ccn([C@@H]2O[C@H](CO)[C@@H](O)C2(F)F)c(=O)n1", "Potency": "inactive"}
{"compound": "Nc1nc(Cl)nc2c1ncn2C1OC(CO)C(O)C1F", "note": "(configuration not stated)", "Potency": "2.17 µM (active)"}
{"compound": "CC(C)CC(=O)Nc1n[nH]c2c1CN(C(=O)C1CCN(C)CC1)C2(C)C", "Potency": "1.09 µM (active)"}
{"compound": "N=C(N)c1ccc(OCCCCCOc2ccc(C(=N)N)cc2)cc1", "Potency": "3.43 µM (active)"}
{"compound": "C=CC(=O)Nc1cc2c(Nc3ccc(F)c(Cl)c3)ncnc2cc1OCCCN1CCOCC1", "Potency": "27.3 µM (active)"}
{"compound": "COc1ccc(-c2ccc3c(N4CCOCC4C)nc(N4CCOCC4C)nc3n2)cc1CO", "note": "(configuration not stated)", "Potency": "inactive"}
{"compound": "Oc1cn2c(n1)Nc1ccc(Cl)c(Cl)c1C2", "Potency": "inactive"}
{"compound": "Cc1ccccc1C(OCCN(C)C)c1ccccc1", "note": "(configuration not stated)", "Potency": "inactive"}
{"compound": "CCc1c2c(nc3ccc(O)cc13)-c1cc3c(c(=O)n1C2)COC(=O)[C@]3(O)CC", "Potency": "0.122 µM (active)"}
{"compound": "Nc1nc(=S)c2[nH]cnc2[nH]1", "Potency": "4.32 µM (active)"}
{"compound": "CCCC(=O)O[C@]1(C(=O)CCl)[C@@H](C)C[C@H]2[C@@H]3CCC4=CC(=O)C=C[C@]4(C)[C@@]3(F)C(=O)C[C@@]21C", "Potency": "10.9 µM (active)"}
{"compound": "Nc1ccc(C(=O)Nc2cccc(-c3nc(N4CCOCC4)c4oc5ncccc5c4n3)c2)cn1", "Potency": "5.44 µM (active)"}
{"compound": "COc1ccc(CCC(=O)c2c(O)cc(O[C@@H]3O[C@H](CO)[C@@H](O)[C@H](O)[C@H]3O[C@@H]3O[C@@H](C)[C@H](O)[C@@H](O)[C@H]3O)cc2O)cc1O", "Potency": "inactive"}
{"compound": "COc1cc2ncnc(Nc3ccc(F)c(Cl)c3)c2cc1OCCCN1CCOCC1", "Potency": "inactive"}
{"compound": "Nc1nccc(Oc2ccc(NC(=O)c3c[nH]cc(-c4ccc(F)cc4)c3=O)cc2F)c1Cl", "Potency": "4.32 µM (active)"}
{"compound": "CC1=C(/C=C/C(C)=C/C=C/C(C)=C/C(=O)Nc2ccc(O)cc2)C(C)(C)CCC1", "Potency": "21.7 µM (active)"}
{"compound": "CNc1nc(Nc2ccc(C(=O)N3CCOCC3)cc2OC)ncc1Cl", "Potency": "inactive"}
{"compound": "NC(=O)Nc1cc(-c2cccc(F)c2)sc1C(=O)NC1CCCNC1", "note": "(configuration not stated)", "Potency": "1.22 µM (active)"}
{"compound": "COCCOc1ccc2c(c1)ncn2-c1ccc2cccc(N3CCC(N)CC3)c2n1", "Potency": "10.9 µM (active)"}
{"compound": "CC[C@@]1(O)C(=O)OCc2c1cc1n(c2=O)Cc2c-1nc1ccccc1c2/C=N/OC(C)(C)C", "Potency": "0.0217 µM (active)"}
{"compound": "Nc1ccccc1NC(=O)c1ccc(CNc2nccc(-c3cccnc3)n2)cc1", "Potency": "2.17 µM (active)"}
{"compound": "CC(=O)NCC(=O)N1C2CCC1c1cc(Nc3ncc(C(F)(F)F)c(NC4CCC4)n3)ccc12", "note": "(configuration not stated)", "Potency": "19.3 µM (active)"}
{"compound": "CCC(=O)N1CCN(c2ccc(-n3c(=O)ccc4cnc5ccc(-c6cnc7ccccc7c6)cc5c43)cc2C(F)(F)F)CC1", "Potency": "6.27 µM (active)"}
{"compound": "COc1cc(N2CCC(N3CCN(C)CC3)CC2)ccc1Nc1ncc(Cl)c(Nc2ccccc2S(=O)(=O)C(C)C)n1", "Potency": "19.3 µM (active)"}
{"compound": "O=C(/C=C/c1cccc(S(=O)(=O)Nc2ccccc2)c1)NO", "Potency": "1.19 µM (active)"}
{"compound": "C1CCC(C(CC2CCCCN2)C2CCCCC2)CC1", "note": "(configuration not stated)", "Potency": "27.3 µM (active)"}
{"compound": "Cn1cnc([N+](=O)[O-])c1Sc1ncnc2nc[nH]c12", "Potency": "8.63 µM (active)"}
{"compound": "Cc1nc2ccc(CN(C)c3ccc(C(=O)NC(CCC(=O)O)C(=O)O)s3)cc2c(=O)[nH]1", "note": "(configuration not stated)", "Potency": "inactive"}
